Compound activity from PubChem BioAssay.
The list is not random: actives were taken first. Their share in the collection is about 0.99%.
TRPML1 inh = inhibitors of human TRPML1 channel | 390,000 compounds, 0.02% hits | activity change, negative = inhibition, % (no concentration beside the values) | TRPML1-inducible cells, Ca2+ dye fluorescence, FDSS; active compounds read low; inhibition of EC80 agonist-evoked calcium signal | Q9GZU1 | AID 624415; in the data active = activity change below about -50%; inconclusive = between about -30% and that limit;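 also: stimulus is agonist 54-4 at its EC80 concentration; % is scaled to controls: 0 for no effect and ±100 for the full control effect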
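TRPML1-DL cells, Tet-induced overnight (~16 h, 37 °C) at 1,500 cells/well, were loaded with Ca8 no-wash dye plus quencher for 45-90 min at room temperature. Compounds were pinned during FDSS kinetic reading; agonist 54-4 at EC80 (4 uM final) then added.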
TRPML1 agonist = activates the human TRPML1 channel; Q9GZU1; TRPML1-expressing cells, Ca2+ dye fluorescence, FDSS; activation, % (no concentration beside the values); 410,000 compounds, 0.12% hits; AID 624414; in the data active = activation above about 50%; inconclusive = mostly about 30% to 49%; also: 0% is about no effect
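Tet-induced TRPML1-DL cells, 1,500 per well, cultured overnight, were loaded with a no-wash Ca2+ dye for 45–90 min. Calcium fluorescence was recorded on the FDSS for 110 s after compound addition, before the EC80 agonist (4 uM 54-4) was added.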
TRHR enhancer = TRH receptor (human) allosteric enhancement; TRHR cells, fluo-8 calcium fluorescence, EC20 TRH enhancement; 360,000 compounds, 0.66% hits; enhancement, % at 2 µM; P34981; in the data active = enhancement above about 30%; also: 0% is about no effect
Target sequence (P34981 whole entry, looked up): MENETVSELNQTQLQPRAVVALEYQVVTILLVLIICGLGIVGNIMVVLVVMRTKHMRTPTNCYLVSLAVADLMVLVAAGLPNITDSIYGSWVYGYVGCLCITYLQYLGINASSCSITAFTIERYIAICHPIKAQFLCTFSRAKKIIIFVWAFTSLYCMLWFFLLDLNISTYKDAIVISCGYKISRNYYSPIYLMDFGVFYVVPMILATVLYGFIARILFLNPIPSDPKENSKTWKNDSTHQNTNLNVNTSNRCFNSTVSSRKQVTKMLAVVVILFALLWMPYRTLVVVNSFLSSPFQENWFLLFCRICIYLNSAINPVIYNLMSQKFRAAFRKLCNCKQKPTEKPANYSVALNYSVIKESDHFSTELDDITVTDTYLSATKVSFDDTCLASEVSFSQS
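TRHR-expressing cells loaded with fluo-8 calcium dye were read kinetically (ex 480/em 530) during compound addition, then stimulated with an EC20 of TRH (10 nM final). Enhancement of the Gq-mediated intracellular calcium response was scored.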
TRHR ag = activates the human TRH receptor | P34981 | TRHR cells, calcium flux fluo-8, FDSS agonist mode | activation, % at 2 µM | 360,000 compounds, 0.18% hits | AID 493084; in the data active = activation above about 30%; also: 0% is about no effect
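TRHR-expressing cells, plated overnight in medium with 10% serum, were loaded with fluo-8 calcium dye at room temperature. After a 10 s baseline, library compound was pin-added and calcium release was recorded kinetically (ex 480/em 530) as agonist response.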
TRPV1 PAM = enhances activation of the human vanilloid receptor TRPV1 | Q8NER1 | TRPV1-expressing cells, Fluo-8 calcium influx, capsaicin EC20 potentiation | AID 540277 | 320,000 compounds, 0.02% hits | potentiation, % at 8.33 µM; in the data active = potentiation above about 80%; inconclusive = between about 30% and that limit; also: 0% is about no effect
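Cells expressing TRPV1 were dye-loaded with Fluo-8 and read kinetically: 10 s baseline, 3 min after compound (agonist portion), then 2 min after EC20 capsaicin (allosteric enhancer portion). Calcium-bound dye fluorescence at 480/520 nm.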
TRPV1 agonist = activates the human vanilloid receptor TRPV1 | TRPV1-expressing cells, Fluo-8 calcium influx, agonist mode | 320,000 compounds, 0.19% hits | activation, % at 8.33 µM; in the data active = activation above about 80%; inconclusive = between about 30% and that limit; also: 0% is about no effect
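TRPV1-expressing cells were cultured overnight at 35.5C and loaded with Fluo-8 calcium dye for 40 to 90 min at room temperature. After a 10 s baseline, compound was added and calcium influx was read kinetically for 3 min (ex 480/em 520 nm).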
* hit, by the source's call; ? = inconclusive; . = no result given.

SMILES	TRPML1 inh	TRPML1 agonist	TRHR enhancer	TRHR ag	TRPV1 PAM	TRPV1 agonist
CN(C)c1ccc(/C=C2/CCCc3c2nc2ccccc2c3C(=O)O)cc1	.	5	.	.	.	.
O=C1CCCc2ccccc2N1Cc1cccc(F)c1	3	-1	34*	-2	0	4
Cc1ccc(CN2C(=O)N/C(=C\c3ccc(N4CCOCC4)cc3)C2=O)cc1	4	1	-3	0	5	12
COC(=O)CSC1=NS(=O)(=O)c2ccccc21	-2	0	39*	2	7	-1
O=C(Cc1nnc(CNC(=O)c2ccccc2)o1)Nc1cc(C(F)(F)F)ccc1Cl	.	.	0	0	.	.
O=C1CC(c2ccccc2)CC(O)=C1C=NCCc1ccccc1 (stereo not given)	7	-1	18	0	84*	9
COc1ccc(N(CC(=O)Nc2c(C)n(C)n(-c3ccccc3)c2=O)S(=O)(=O)c2ccc(F)cc2)cc1	-10	1	-2	0	14	-4
CN(C)c1ccc(/C=C/c2ccnc3cc(Cl)cc(Cl)c23)cc1	.	10	.	.	.	.
CC1CC=CC2C1C(=O)N(Cc1ccccc1)C2c1ccc(F)c(Br)c1 (stereo not given)	35	2	.	.	.	.
NC(=O)c1ccc(C(=O)N/N=C/c2cccc(Oc3ccccc3)c2)cc1	-9	1	36*	1	4	4
Nc1ccc2c(c1)Cc1cc([N+](=O)[O-])ccc1-2	-22	?	5	44*	10	17
CC(C)(C)c1ccc(Nc2nc(C#N)nc(NC3CCCC3)n2)cc1	.	.	5	1	.	.
CCCCSCCCNC(=O)Nc1cccc(OC)c1	-3	1	7	0	-8	83*
COc1ccc(CCNC(=O)COc2ccc(S(=O)(=O)NC(C)C)cc2Cl)cc1OC	-61*	0	-13	0	-13	0
CSC1=NSC2=NC(=O)/C(=C/c3coc4ccc(O)cc4c3=O)C(=N)N12	4	67*	12	68*	8	22
Cc1ccc([N+](=O)[O-])c(C(=O)N/N=C/c2cccs2)c1	23	-1	-1	0	20	83*
Cc1nn2c(CN(C(=O)COc3ccccc3)c3ccccc3)nnc2c2ccccc12	0	1	40*	2	4	1
COC(=O)N1CCN(c2ccc(C)cc2)C(C)C1 (stereo not given)	-2	0	-1	0	-20	?
CC(=O)c1cccc(NC(=O)c2ccc(OC3CSC3)cc2)c1	-3	-1	-5	1	-6	113*
CC1CCN(CCOc2ccc(C(=O)c3ccccc3)cc2)CC1	-14	0	4	0	81*	1
C1CCC(Nc2nc3nonc3nc2N2CCSCC2)C1	15	3	32*	0	9	-3
CCOc1ccc(CC(=O)Nc2nccs2)cc1	26	2	-2	0	-1	1
Cc1ccc(OCC(=O)N/N=C\c2cccs2)c([N+](=O)[O-])c1	2	2	-3	-1	?	-5
CCOc1ccccc1N1C(=O)c2ccccc2N/C1=C\N1CCN(C(=O)c2ccco2)CC1	.	0	.	.	.	.
N#Cc1nc(NCC(F)F)c2ncn(-c3cc(F)cc(F)c3)c2n1	.	.	2	1	.	.
SMILES	TRPML1 inh	TRPML1 agonist	TRHR enhancer	TRHR ag	TRPV1 PAM	TRPV1 agonist
Cc1ccc(S(=O)(=O)N2CCOC23CCN(C(=O)c2cc(Cl)ccc2Cl)CC3)cc1	-3	-1	-4	0	2	6
CC(Oc1ccccc1Cl)C(=O)Nc1ccc(S(=O)(=O)N2CCCC2)cc1 (stereo not given)	-12	1	34*	-1	-13	-5
CCCC(c1nnnn1Cc1cccs1)N1CCN(c2nc3ccccc3s2)CC1 (stereo not given)	-18	61*	5	0	?	-2
CSc1ccc(/C=C2\C=Cc3cc([N+](=O)[O-])ccc32)cc1	.	-1	.	.	.	.
O=C(COC(=O)c1cc(=O)[nH]c2ccccc12)c1ccccc1	-22	1	-3	0	-8	4
CC(=O)ON(C(C)=O)c1ccc(/C=C2/C=Cc3ccccc32)cc1	.	-1	.	.	.	.
CC(C)[C@H](NS(=O)(=O)c1cccc(C(F)(F)F)c1)C(=O)OCC(N)=O	4	0	39*	2	-1	3
